Assay outcomes (PubChem)
FLuc modulator = inhibits or activates purified firefly luciferase, miR-21 counter-screen; P08659; purified FLuc, Km substrates, luminescence inhibition; Potency, µM (series often up to 57.5 µM), for the others: at the highest dose activity change, negative = inhibition, hits mostly inhibitors; 6.9% of 360,000 active; AID 588342;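 also: plate controls were vehicle for no effect and reference inhibitor for full effect; nearly all actives have a fitted effect of over 55% in size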
Target sequence (P08659 whole entry, looked up): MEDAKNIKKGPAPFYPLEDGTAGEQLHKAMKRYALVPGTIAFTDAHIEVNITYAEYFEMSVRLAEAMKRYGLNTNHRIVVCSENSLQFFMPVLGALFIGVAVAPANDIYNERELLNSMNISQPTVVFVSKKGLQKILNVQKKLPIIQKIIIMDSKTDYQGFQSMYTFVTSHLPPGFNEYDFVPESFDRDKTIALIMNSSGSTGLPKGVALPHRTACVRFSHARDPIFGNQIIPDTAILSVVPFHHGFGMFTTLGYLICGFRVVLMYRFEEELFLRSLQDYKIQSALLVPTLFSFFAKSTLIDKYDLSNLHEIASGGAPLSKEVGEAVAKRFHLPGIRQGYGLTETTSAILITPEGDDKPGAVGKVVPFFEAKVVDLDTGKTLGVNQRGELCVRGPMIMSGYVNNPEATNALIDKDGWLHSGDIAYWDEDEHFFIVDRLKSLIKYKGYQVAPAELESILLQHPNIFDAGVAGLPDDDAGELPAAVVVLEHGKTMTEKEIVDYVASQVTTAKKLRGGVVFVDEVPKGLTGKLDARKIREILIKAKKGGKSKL
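Biochemical qHTS of compounds, final roughly 60 µM downward over six points, against 10 nM purified firefly luciferase using Km concentrations of substrates (10 uM D-luciferin, 10 uM ATP) in Tris acetate pH 7.5 buffer; luminescence output.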
ELG1 genotox = inducers of genotoxicity in HEK293T ELG1-luciferase cells | HEK293T ELG1-luciferase reporter, luminescence, 16 h | Potency, µM (titrated, usually from 46 µM), inactives show at the top dose activity change, positive = activation, usual class: activators | 1.3% of 330,000 active; also: % of control where 0% means no effect; nearly all actives have a fitted effect of over 60% in size
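Step 1: seed 2,000 HEK293T ELG1-luciferase cells per well. Step 2: add compound or DMSO, incubate 16 hr at 37 °C. Step 3: ONE-Glo, 30 min at room temperature, read luminescence.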
ELG1 repair inh = blocks ELG1-dependent DNA repair in HEK293T cells | HEK293T ELG1-luciferase reporter, luminescence, 16 h; DNA damage induced by 5-fluorouridine | Potency, µM (series often up to 46.1 µM), for inactives: at the highest dose activity change, negative = inhibition, most hits filed as inhibitors | 2.3% of 330,000 active | AID 504467; also: % is scaled to controls: 0 for no effect and ±100 for the full control effect; nearly all actives have a fitted effect of over 55% in size
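In this reporter screen, reduction of luminescence relative to DMSO vehicle indicated activity. Compounds and 5-fluorouridine were added together to 2,000 cells per well, incubated for 16 hr at 37 °C, then developed with ONE-Glo.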
Rab9 prom act = activates the Rab9 promoter. Huh7 Rab9 promoter-luciferase reporter, luminescence, 24 h. Potency, µM (doses to about 9.22 µM), inactives show top-dose activation, negative = inhibition, actives largely listed as activators. 2.8% of 320,000 active. AID 485297; also: % of control where 0% means no effect; nearly all actives have a fitted effect of over 60% in size
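Using Huh7 cells stably transfected with Rab9 promoter–luciferase, compounds were incubated 24 h at 37 °C, 5% CO2; luciferase luminescence was read 10 min after reagent addition.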
NPC1 prom act = activators of NPC1 promoter; Huh7 NPC1 promoter luciferase reporter, 24 h; Potency, µM (highest dose often 9.22 µM), without a hit: at the highest dose activation, most hits filed as activators; 2.4% of 320,000 active; AID 485313; also: % of control where 0% means no effect; nearly all actives have a fitted effect of over 60% in size
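Luminescence from an NPC1 promoter-driven luciferase reporter in stably transfected Huh7 cells was measured after 24 h compound treatment at 37 °C, followed by 10 min ambient incubation with luciferase detection reagent.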
SMN2 splice up = enhancers of SMN2 splice variant expression | HEK293 SMN2-luciferase splicing reporter, luminescence, 30-36 h | Potency, µM (top dose mostly 46.1 µM), inactives show top-dose activity change, positive = activation, usual class: activators | 2.8% of 210,000 active | AID 1458; also: % of control where 0% means no effect; nearly all actives have a fitted effect of over 55% in size
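HEK293 cells carry an SMN2 […]–luciferase reporter in which exon 7 inclusion puts luciferase in frame. Cells were plated 10-12 h before compound addition, then incubated 30-36 h at 37C. ONE-Glo luminescence was read; sodium butyrate at 4.5 mM final served as control.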
An asterisk follows results filed as active. This is a sample that favours compounds with a hit; in the whole collection about 9.2% have one here. Calls follow the shape of the dose curve; as a rule, active = well fitted curve in the direction sought with a large enough effect; inconclusive = small, poorly fitted or top-dose-only effect, or another doubt; inactive = no such curve, though single readings can be large; an effect the other way counts as inactive or inconclusive. Potency is read from the fitted curve at half-maximal effect.

Results for Cc1cc(C(F)F)n2nc(C(=O)Nc3ccc(C(C)C)cc3)nc2n1 ?
FLuc modulator: inconclusive; SMN2 splice up: 4.7%

What do the screens show for `Cc1ccccc1OCc1nc2ccccc2c(=O)n1/N=C/c1cn[nH]c1-c1ccc(Br)cc1`?
FLuc modulator: 2.8%; ELG1 genotox: -11.9%; ELG1 repair inh: 6.51µM*; Rab9 prom act: -1.0%; NPC1 prom act: -0.5%; SMN2 splice up: -14.4%

How did COc1ccc(OC)c(CNC(=O)c2cnc(N(C)C)nc2)c1 do in these assays?
FLuc modulator: -4.7%

What do the screens show for `O=C(COC(=O)c1cccc(O)c1)c1ccccc1`?
FLuc modulator: inconclusive; ELG1 genotox: inconclusive; ELG1 repair inh: inconclusive; Rab9 prom act: 20.3%; NPC1 prom act: -0.3%

What do the screens show for `Nc1cc2sc(-c3ccc(C(=O)O)cc3)nc2cc1Cl`?
FLuc modulator: 0.675µM*; ELG1 genotox: inconclusive; ELG1 repair inh: inconclusive; Rab9 prom act: 0.562µM*; NPC1 prom act: 0.794µM*; SMN2 splice up: 1.41µM*

How did CC(NC(=O)Cn1ccc2cc(S(=O)(=O)N3CCCCCC3)ccc21)c1ccccc1 (stereo not drawn) do in these assays?
FLuc modulator: 1.9%

What do the screens show for `COc1c(C)cc(Br)cc1C(=O)Nc1cccc(-c2nc3ncccc3o2)c1`?
FLuc modulator: -7.3%; ELG1 genotox: -10.1%; ELG1 repair inh: 18.4µM*; Rab9 prom act: 0.5%; NPC1 prom act: 0.1%; SMN2 splice up: -24.0%

How did O=C(Nc1ccc2c(c1)OCO2)Nc1ccc(Br)cn1 do in these assays?
FLuc modulator: 6.01µM*; ELG1 genotox: 7.31µM*; ELG1 repair inh: inconclusive; Rab9 prom act: 1.58µM*; NPC1 prom act: 3.98µM*; SMN2 splice up: 12.6µM*

What do the screens show for `c1ccc(Nc2nc(NCC3CCCO3)c3ccccc3n2)cc1` (stereo not drawn)?
FLuc modulator: inconclusive; ELG1 genotox: -10.4%; ELG1 repair inh: inconclusive; Rab9 prom act: -3.8%; NPC1 prom act: -8.8%; SMN2 splice up: -60.6%

Results for NNC(=O)c1ccc(COc2ccc3c(c2)CCC3)o1 ?
FLuc modulator: inconclusive; ELG1 genotox: 3.3%; ELG1 repair inh: inconclusive; Rab9 prom act: 3.98µM*; NPC1 prom act: inconclusive; SMN2 splice up: 15.8µM*

What do the screens show for `COc1cc(C(F)(F)F)c(C(=O)NCc2cccc(Cl)c2)cn1`?
FLuc modulator: -2.3%; ELG1 genotox: -2.3%; ELG1 repair inh: -15.2%; Rab9 prom act: -1.5%; NPC1 prom act: -0.4%

What do the screens show for `CCOc1cc(C(=O)O/N=C(\N)c2ccc([N+](=O)[O-])cc2)cc(OCC)c1OCC`?
FLuc modulator: 2.6%; ELG1 genotox: 0.9%; ELG1 repair inh: inconclusive; Rab9 prom act: 2.5%; NPC1 prom act: -5.3%; SMN2 splice up: 6.2%

How did Cc1nnc2ccc(-c3ccc(NS(=O)(=O)c4ccccc4F)cc3)nn12 do in these assays?
FLuc modulator: 1.0%; ELG1 genotox: 20.6µM*; ELG1 repair inh: inconclusive; Rab9 prom act: -5.5%; NPC1 prom act: -5.8%

Results for CCCCSc1nc(C)cc(C)c1S(=O)(=O)c1ccccc1C ?
FLuc modulator: 1.2%; ELG1 genotox: -11.9%; ELG1 repair inh: -2.3%; Rab9 prom act: -2.3%; NPC1 prom act: -8.2%; SMN2 splice up: -27.5%

Results for CCSc1nn(CC(=O)Nc2cccc(Cl)c2)c(N)c1S(=O)(=O)c1ccc(OC)cc1 ?
FLuc modulator: -12.1%

What do the screens show for `Cc1ccccc1/C(N)=N/OC(=O)c1ccc(F)cc1`?
FLuc modulator: 1.35µM*; ELG1 genotox: inconclusive; ELG1 repair inh: inconclusive; Rab9 prom act: inconclusive; NPC1 prom act: inconclusive; SMN2 splice up: -3.4%

How did Cc1ccc(O)c(-c2cc(-c3ccccc3F)[nH]n2)c1 do in these assays?
FLuc modulator: 13.5µM*; ELG1 genotox: 11.2µM*; ELG1 repair inh: inconclusive; Rab9 prom act: -0.3%; NPC1 prom act: -1.6%; SMN2 splice up: 11.2µM*
